An excerpt weighted towards active compounds, which were near 1.6% of everything screened.
Imprint erasure – induces erasure of genomic imprints in mouse ES cells; mouse ES Peg3-LacZ reporter, beta-gal luminescence, 40 h; Potency, µM (series often up to 60.7 µM), without a hit: at the top dose activity change, positive = activation, usual class: activators; 0.02% of 110,000 active; AID 1948; also: potency is read from the fitted curve at half-maximal effect
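Gelatin-coated wells received 300 freshly trypsinized female ES cells with a Peg3LacZ-Neo reporter on the maternal allele, then incubated 40 hours at 37C. BetaGlo was added for 5 minutes at room temperature before a single luminescence read.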
UbGFP stabilizer – proteasome inhibitors stabilizing ubiquitin-GFP reporter | Ubiquitin-GFP reporter cells, proteasome inhibition, GFP fluorescence; response scale: untreated = 0%, 10 µM MG-132 = 100% | Potency, µM (highest dose often 45.9 µM), for inactives: at the highest dose activation (GFP accumulation), most hits filed as activators | 67,000 tested, under 10 active; active = well fitted activation curve with a large enough effect, not every such curve was filed as active; inconclusive = small, poorly fitted or top-dose-only effect, or another doubt; inactive = no such curve, though single readings can be large or run the other way; also: potency is read from the fitted curve at half-maximal effect
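Reporter cells (U2OS, ubiquitin-G76V-GFP fusion) are plated overnight, then treated 4 hr at 37 °C with compound titrations from 46 uM down to 2.9 nM. Activity is scaled against untreated cells and 10 uM MG-132.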
GFP derepression – epigenetic modulators derepressing GFP locus in mouse cells | AID 597 | Potency, µM (top dose mostly 46.1 µM), for inactives: at the highest dose GFP derepression (activation) | mouse C127i GFP locus derepression, cytometry, 30 h | 0.09% of 68,000 active; also: % of control where 0% means no effect
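Locus derepression in mouse mammary C127i cells whose integrated CMV-GFP reporter is normally silent; GFP expression after 30 h compound treatment was quantified by counting fluorescent cells.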
p53ts 32C tox – kills p53ts cells at the permissive temperature. 0.93% of 130,000 active. H1299-p53A138V at 32C, ATP luminescence viability, 24 h. Potency, µM (doses to about 46.1 µM), for the others: at the top dose activity change, negative = cytotoxicity, actives largely listed as cytotoxic;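 also: potency is read from the fitted curve at half-maximal effect; 0% = DMSO and -100% = full killing by reference compound; nearly all actives have a fitted effect of over 55% in size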
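ATP-content luminescence (ATPlite) read-out after 24 h compound exposure at 32C in H1299-p53A138V cells (600/well). Tested up to 46 uM. Normalized to DMSO (0%) and 100 uM tamoxifen (100% killing); Hill-fit AC50.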
HBB splice mod – hemoglobin beta splicing modulation; 0.06% of 65,000 active; Potency, µM (highest dose often 46.1 µM), without a hit: at the top dose activation, most hits filed as activators; AID 925; HBB splicing reporter cell assay, activation; EGFP reporter with mutant IVS2-654 intron; response scale: normalised to 500 nM splice-correcting PNA; also: potency is read from the fitted curve at half-maximal effect; 0% is about no effect
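HeLa cells stably expressing EGFP interrupted by mutant beta-globin intron 2 (IVS2-654), 500/well in 2% FCS. Treated with compound for 2 days at 37C. Splicing correction scored as total well GFP intensity (488 nm excitation, 500-520 nm emission); 500 nM antisense PNA served as control.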
p53ts 39C kill – kills p53ts cells at the nonpermissive temperature; H1299-p53A138V viability at 39C, ATP luminescence, 24 h; Potency, µM (titrated, usually from 46.1 µM), for inactives: at the top dose activity change, negative = cell killing, hits mostly cytotoxic; 1.5% of 130,000 active; also: potency is read from the fitted curve at half-maximal effect; % is scaled to controls: 0 for no effect and ±100 for the full control effect; nearly all actives have a fitted effect of over 55% in size
Numbers without * were called inactive; ? = inconclusive; nt = no result shown; ! = not active in a repeat; [ ] = dose if it differs, or a comment. Unless noted, calls follow the shape of the dose curve; as a rule, active = well fitted curve in the direction sought with a large enough effect; inconclusive = small, poorly fitted or top-dose-only effect, or another doubt; inactive = no such curve, though single readings can be large; an effect the other way counts as inactive or inconclusive.

SMILES	Imprint erasure	UbGFP stabilizer	GFP derepression	p53ts 32C tox	HBB splice mod	p53ts 39C kill
COc1ccc(-c2cc(-c3ccccc3O)[nH]n2)cc1OC	-47.4%	4.2%	0.0%	-29.1%	-0.2%[9.22 µM]	-19.3%
Oc1ccccc1-c1cc(-c2ccc3c(c2)OCCO3)n[nH]1	-86.1%	1.3%	-2.7%	12.6µM*	-0.4%[57.5 µM]	?
CCOc1ccc2c(c1)sc1nc(C(=O)OC)cc(=O)n12	-4.9%	17.0%[9.17 µM]	-5.4%	-6.7%	0.2%[0.0738 µM]	-7.5%
Cc1cccc(NC(=O)CSc2nnc3[nH]c(=O)cc(-c4ccccc4)n23)c1C	-4.5%[10.9 µM]	nt	nt	2.1%	nt	1.26µM*
CN1CCN(Cc2cc(COCc3ccccc3)c3cccnc3c2O)CC1	-24.2%	-7.8%	6.31µM*	-28.9%	0.5%	5.01µM*
CCN(CCCNC(=O)c1cc2cc3ccc(OC)cc3nc2s1)c1cccc(C)c1	1.4%[10.9 µM]	nt	nt	?	nt	12.6µM*
CCCCOc1ccc(C(=O)Nc2cccc(C)n2)cc1	2.9%	-9.0%	1.0%	12.6µM*	-0.6%	15.8µM*
Cc1cccc(-c2nc(SCc3cc(=O)c4c(C)cc(C)cc4[nH]3)n[nH]2)c1	13.3%[10.9 µM]	nt	nt	?	nt	20µM*
Cc1cnc(NC(=O)CSc2nnc(-c3ccccc3)o2)s1	-59.3%	-7.4%	1.6%	?	0.0%	10µM*
Cc1[nH]n(-c2ccccc2)c(=O)c1/C=N/c1ccccn1	-37.9%	-6.3%	2.1%	?	-1.5%	?
COc1ccccc1N1C(=O)N(C(C)=O)C2C1Nc1ccccc1N2C (stereo not given)	-9.8%	-6.5%	2.5%	?	69.9%	?
CCCCN(C)CCCNC(=O)C1CCN(S(=O)(=O)CC)CC1	-11.7%[10.9 µM]	nt	nt	-1.7%	nt	-17.0%
Cc1cc(NC(=O)C(C)C)ncc1NC(=O)Cc1ccccc1	-11.2%	3.1%	2.4%	-2.0%	nt	1.8%
CCCOCc1cc(CN2CCN(c3cccc(Cl)c3)CC2)c(O)c2ncccc12	9.3%[10.9 µM]	nt	nt	-6.5%	nt	15.8µM*
CCCCOc1ccc(CNC(=O)CN2CCSc3ccccc32)cc1	-8.1%[10.9 µM]	nt	nt	3.9%	nt	-20.0%
COc1ccc(OC)c(-c2cc(C(=O)NCCc3ccccc3)c3c(-c4ccc(C)cc4)[nH]nc3n2)c1	-6.5%[10.9 µM]	nt	nt	-0.5%	nt	-18.3%
Cc1ccc(-c2nnc(SCC(=O)Nc3ccccc3F)o2)cc1	-91.0%	1.7%	-0.4%	5.01µM*	0.3%	2.51µM*
COc1ccc(-c2nc3ccccc3s2)cc1NC(=O)COc1cccc(C)c1	-8.9%[10.9 µM]	nt	nt	-22.3%	nt	10µM*
Cc1cnc(NC(=O)COc2ccccc2Cl)s1	-82.8%	-0.9%	2.6%	3.98µM*	0.0%	5.01µM*
O=C(NCCCN1CCN(c2cccc(Cl)c2)CC1)c1cnn(-c2ccc(F)cc2)c1-n1cccc1	-10.1%[10.9 µM]	nt	nt	?	nt	2.51µM*
CN(C)c1ccc(-c2nc(Nc3ccncc3)c3ccccc3n2)cc1	nt	0.0%	0.0%[9.22 µM]	10µM*	-0.1%	7.94µM*
CNC(=O)Cn1ncc2c(C)n(Cc3ccc(C)cc3)c(C)c2c1=O	nt	nt	nt	-0.3%	nt	0.4%
CCCC(=O)N1CCc2cc(OC)c(OC)cc2C1COc1ccccc1OC (stereo not given)	-13.1%[10.9 µM]	nt	nt	1.1%	nt	-20.9%
O=c1cc(-c2cccc(O)c2O)oc2ccccc12	-61.8%	1.3%	2.3%[9.22 µM]	?	nt	10µM*
COC(=O)c1ccc(C)c(NC(=O)CN2C(=O)c3ccccc3S2(=O)=O)c1	1.3%	1.7%	1.7%	-0.5%	2.1%	4.9%
Cc1ccc(C(=O)Nc2nnc(S(=O)(=O)N(C)Cc3ccco3)s2)cc1	-23.2%[10.9 µM]	nt	nt	-6.3%	nt	-24.1%
O=C1CCCC(O)=C1N=Nc1c(Cl)cc(Cl)cc1Cl	nt	nt	nt	nt	nt	1.0%

Source: PubChem BioAssay
